From PubChem BioAssay (NCI)
The panel holds about 83,000 compounds, 20% with a hit somewhere; the sample as a whole holds those more often.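 96-well plates, one dose, 48 hours. Percent growth reported; active if below 10.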 Calls of active or inactive are those of the source.

Columns and labels:
Test in all cases: NCI-60 one-dose screen, 48 h (100 = growth as untreated, 0 = no growth, -100 = all killed)
Details in all cases: 10 µM unless noted
[1] = tested on: DU-145 prostate
[2] = tested on: K-562 leukemia
[3] = tested on: MALME-3M melanoma
[4] = tested on: MDA-MB-231 breast
[5] = tested on: RXF 393 renal
[6] = tested on: SF-268 CNS
[7] = tested on: SF-295 CNS
[8] = tested on: SF-539 CNS
[9] = tested on: UACC-257 melanoma
[10] = tested on: M14 melanoma
[11] = tested on: HCT-15 colon
[12] = tested on: HT29 colon
[13] = tested on: SNB-75 CNS
[14] = tested on: SNB-19 CNS
[15] = tested on: U251 CNS
[16] = tested on: PC-3 prostate
[17] = tested on: SK-MEL-5 melanoma
[18] = tested on: UACC-62 melanoma
[19] = tested on: LOX IMVI melanoma
[20] = tested on: SK-MEL-28 melanoma

Measured: growth

COc1ccc(-c2cc(C(=O)N3N=C(c4ccc(N)cc4)CC3c3ccc(OC)cc3)c3cc(OC)ccc3n2)cc1 (stereo not drawn)
inactive: [1] 80.2% | [2] 11.8% | [3] 71.3% | [4] 73.6% | [5] 68.2% | [6] 54.9% | [7] 64.1% | [8] 34% | [9] 60.8% | [10] 38.4% | [11] 22.2% | [12] 26.5% | [13] 70.3% | [14] 58.1% | [15] 48.7% | [16] 42.5% | [17] 67.3% | [18] 40.4% | [19] 41.3% | [20] 64.4%

C=C1C(=O)O[C@H]2[C@H]1CC/C(COC(=O)c1cccnc1)=C\CC[C@@]1(C)O[C@@H]21
inactive: [1] 16.4% | [2] 16.4% | [3] 66.9% | [4] 79.9% | [5] 46% | [6] 90.7% | [7] 102% | [8] 60.2% | [9] 57.8% | [10] 58.3% | [11] 34.4% | [12] 33.5% | [13] 83.4% | [14] 90.2% | [15] 88.5% | [16] 66.1% | [17] 88.9% | [18] 69.5% | [20] 89%

COC(=O)c1cc2c3c(cc(O)c2[nH]1)N(C(=O)C1Cc2cc(OC)c(OC)c(OC)c2N1)CC3CCl (stereo not drawn)
active: [1] -99.1% | [2] 1.56% | [3] -58.1% | [4] -41.3% | [5] -99.4% | [6] -5.75% | [7] -40.6% | [8] -74.7% | [9] -72.3% | [10] -25.1% | [11] 1.13% | [12] -7.58% | [13] -32.9% | [14] -52% | [15] -54.9% | [16] -17.1% | [17] -94.6% | [18] -61% | [20] -6.29%

COc1cccc(NC(=O)Nc2ccc(Oc3ncnc4[nH]c(C)c(C)c34)cc2)c1
active: [19] -54.9%
inactive: [1] 91.9% | [2] 83.7% | [3] 114% | [4] 97.1% | [5] 109% | [6] 81.3% | [7] 91.7% | [8] 64.6% | [9] 97.7% | [10] 100% | [11] 87.9% | [12] 75.4% | [13] 87.2% | [15] 76.9% | [16] 80.8% | [17] 88% | [18] 74.2% | [20] 103%

CC(C)NS(=O)(=O)c1cccc(-c2ccc3c(=O)n(CCCN)c4c(c3c2)C(=O)c2ccccc2-4)c1
inactive: [1] 107% | [2] 88.3% | [3] 118% | [4] 108% | [5] 109% | [6] 98.2% | [7] 104% | [8] 104% | [9] 110% | [10] 115% | [11] 102% | [12] 89.6% | [13] 82.3% | [14] 111% | [15] 104% | [16] 102% | [17] 98.8% | [18] 108% | [20] 110%

O=C(O)CCNC1CCCCC1
inactive: [1] 112% | [2] 100% | [3] 144% | [4] 100% | [5] 137% | [6] 97.8% | [7] 131% | [8] 95.7% | [9] 20.9% | [10] 93.3% | [11] 99.4% | [12] 106% | [13] 90.3% | [14] 91.2% | [15] 94.2% | [16] 94.8% | [17] 108% | [18] 100% | [20] 100%

COc1cc(-c2csc(NC(=O)Nc3ccc(C(F)(F)F)cc3)n2)cc(OC)c1OC
inactive: [1] 20.8% | [6] 29.1% | [8] 16% | [11] 10.6% | [14] 14.1% | [20] 16.3%
active: [2] 7.21% | [3] -12.1% | [4] -14.3% | [5] -4.21% | [7] -12.4% | [9] -18.1% | [10] 5.54% | [12] 3.06% | [13] -12.1% | [15] 6.12% | [16] 3.3% | [17] -54.7% | [18] -0.579%

O=C1CCc2ccccc2N1
inactive: [1] 103% | [2] 90.2% | [3] 88.5% | [4] 110% | [5] 111% | [6] 97.4% | [7] 107% | [8] 105% | [9] 106% | [10] 99.2% | [11] 103% | [12] 102% | [13] 78.1% | [14] 96.2% | [15] 102% | [16] 102% | [17] 98.9% | [18] 97.6% | [20] 104%
